Measured values published in PubChem BioAssay (NCATS).
Records with an inconclusive call do not appear. Unmarked numbers belong to inactive results. Active and inactive are the calls of the source. Calls come from the whole dose curve; as a rule, active = well fitted activation curve with a large enough effect; inconclusive = small, poorly fitted or top-dose-only effect; inactive = flat fitted curve, though single readings scatter.

Assay: Primary redox qHTS assay for identification of artifact compounds. (AID 1845223);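 note: 0% = DMSO and 100% = reference compound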
Conditions: Amplex Red/HRP redox cycling with DTT, fluorescence; series mostly up to 53.8 µM
Procedure, shortened: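 Amplex Red (25 uM) and HRP (250 mU/mL) in HBSS, with compounds for 15 min, then 250 uM DTT for 30 min, room temperature, dark. Fluorescence 525/598 nm read; normalized to DMSO and 10 uM DA3003; Hill fit.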
For `Cc1cccc(Nc2cc(Cl)nc(SCC(=O)O)n2)c1C`, the outcome was “inactive”. In the case of `CC(=O)NC(Cc1ccccc1)C(=O)O` (stereo not drawn), the outcome is reported as “inactive”. With `O=C(CCCN1CCN(c2ccccn2)CC1)c1ccc(F)cc1` the outcome was “inactive”. `C[C@@H]1CN(c2c(F)c(F)c3c(=O)c(C(=O)O)cn(C4CC4)c3c2F)C[C@H](C)N1` gave a redox activity (% of DA3003) of -2.75% [at 11.5 µM]. For `CCOC(=O)[C@H](CCc1ccccc1)N[C@@H](C)C(=O)N1C(=O)N(C)C[C@H]1C(=O)O`, the outcome was “inactive”. With `C[C@]12CC[C@@H]3c4ccc(O)cc4CC[C@H]3[C@@H]1CC[C@@H]2OC(=O)CCC1CCCC1` the outcome was “inactive”. With `CCCCN1CCCC[C@H]1C(=O)Nc1c(C)cccc1C` the outcome was “inactive”. In the case of `CC/C=C(\C(=O)N[C@@H]1C(=O)N2C(C(=O)OCOC(=O)C(C)(C)C)=C(COC(N)=O)CS[C@H]12)c1csc(N)n1`, the outcome is reported as “inactive”. In the case of `C[C@@H]1C[C@H]2[C@@H]3C[C@H](F)C4=CC(=O)C=C[C@]4(C)[C@@]3(F)[C@@H](O)C[C@]2(C)[C@@]1(O)C(=O)CO`, the outcome is reported as “inactive”. With `CC(C(O)c1ccc(O)cc1)N1CCC(Cc2ccccc2)CC1` (stereo not drawn) the outcome was “inactive”. With `c1ccc(CN(CC2=NCCN2)c2ccccc2)cc1` the outcome was “inactive”. With `CCN(CC)CCNC(=O)c1cc(Cl)c(N)cc1OC` the outcome was “inactive”. With `CN1CCOC(c2ccccc2)c2ccccc2C1` (stereo not drawn) the outcome was “inactive”. With `OCC(O)CN1CCN(c2ccccc2)CC1` (stereo not drawn) the outcome was “inactive”. With `CCCCOc1cc(C(=O)OCCN(CC)CC)ccc1N` the outcome was “inactive”. With `CC(C)(C)C(=O)C(Oc1ccc(Cl)cc1)n1ccnc1` (stereo not drawn) the outcome was “inactive”. With `CCN(CC)C(=O)Nc1ccc(OCC(O)CNC(C)(C)C)c(C(C)=O)c1` (stereo not drawn) the outcome was “inactive”. In the case of `Nc1ccc(S(=O)(=O)Nc2nccs2)cc1`, the outcome is reported as “inactive”. In the case of `CS(=O)(=O)c1ccc([C@@H](O)[C@@H](CF)NC(=O)C(Cl)Cl)cc1`, the outcome is reported as “inactive”. For `Cn1c(=O)c2c(ncn2CC2OCCO2)n(C)c1=O`, the outcome was “inactive”. In the case of `COc1ccc2[nH]c(S(=O)Cc3ncc(C)c(OC)c3C)nc2n1` (stereo not drawn), the outcome is reported as “inactive”. With `COc1ccc2c(c1)C(=O)N(CCc1ccc(S(=O)(=O)NC(=O)NC3CCCCC3)cc1)C(=O)C2(C)C` the outcome was “inactive”. For `O=c1[nH]cnc2c1ncn2[C@@H]1O[C@H](CO)[C@@H](O)[C@H]1O`, the outcome was “inactive”.
